The campaign covered roughly 360,000 compounds. About 3,000 (0.83%) were called active. This is one part of a sample in which actives are shown more often than they occur. Unmarked numbers belong to inactive results. Rule as the data show it: active = inhibition above about 38%; inactive = the rest.

The target of this test is G-protein coupled receptor 183 (Homo sapiens) (UniProt P32249). Kind of test: EBI2 receptor antagonists, beta-arrestin recruitment, primary screen, cell-based, luminescence, 7a,25-OHC stimulation, uHTS (AID 651636).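 Also: enzyme fragment complementation signal reports receptor beta-arrestin coupling in cells; 0% = agonist plus DMSO wells and 100% = wells without agonist.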 Particulars: 7a,25-OHC stimulated, at 5 µM, stronger effect = higher value. In general terms: Arrestin recruitment assays detect the binding of arrestin to an activated receptor.
Chain of G-protein coupled receptor 183 (Homo sapiens) (P32249 whole entry, looked up, the tested form may be a part): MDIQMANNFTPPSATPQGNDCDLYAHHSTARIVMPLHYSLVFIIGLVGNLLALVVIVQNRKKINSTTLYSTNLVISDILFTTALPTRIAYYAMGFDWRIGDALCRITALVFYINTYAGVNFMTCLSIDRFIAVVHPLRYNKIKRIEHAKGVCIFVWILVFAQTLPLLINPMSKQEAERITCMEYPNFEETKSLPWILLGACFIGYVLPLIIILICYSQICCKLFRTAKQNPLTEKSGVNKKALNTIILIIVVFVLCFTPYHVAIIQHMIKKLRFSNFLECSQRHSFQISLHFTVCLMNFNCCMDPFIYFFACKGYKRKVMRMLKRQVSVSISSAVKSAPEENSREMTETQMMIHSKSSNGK
On to `CCOc1cccc(OCCCOc2cccc3cccnc23)c1`, for which the inhibition (as a rule, the relative decrease from the control value, in per cent) is 4.1%.
In the case of `COc1ccc(N2CCN(Cc3ccc(Br)s3)CC2)cc1`, the inhibition was -1.05%.
The result for `Cc1ccc(S(=O)(=O)N2[C@@H](c3cccc4ccccc34)C(C(=O)O)=C[C@H]2C(C)(C)C)cc1` reads -1.04%; that for `O=C(O/N=C(/c1ccccc1)c1ccncc1)c1ccccc1[N+](=O)[O-]`, -3.57%; that for `CCOC(=O)C1CCN(C(=O)COc2cccc3ccccc23)CC1`, 6.68%.
Turning to `O=C(c1cc2cc(F)ccc2[nH]1)N1CCN(c2ccc(F)cc2)CC1`, the inhibition is 71.3% (active).
The result for `Cc1cc(C)nc(/N=C2\NC(=O)CC(C(=O)O)N2c2ccc(Cl)cc2Cl)n1` (stereo not drawn) reads -2.42%.
The same measure for `COC(=O)c1ccc(/C=N/N2C(C)CCCC2C)cc1` (stereo not drawn): -2.67%; for `CCCCCN1CC(O)=C(c2nc(-c3ccc(Cl)cc3)cs2)C1=N`: -3.67%.
The result for `COc1cccc(-c2cc(C(=O)N3CCN(c4ccccc4OC)CC3)no2)c1` reads 56.8% (active).
As to `CCCCN1CC(CO)Oc2cccc(F)c2S1(=O)=O` (stereo not drawn), the inhibition was -9.52%.
The same measure for `CSCCC(NC(=O)COc1ccccc1)C(=O)N1CCN(c2cccc(C(F)(F)F)c2)CC1` (stereo not drawn): 26.3%.
The result for `COc1ccc(C2Nc3ccccc3C(=O)N2c2ccc(Cl)cc2)cc1Cn1cc([N+](=O)[O-])cn1` (stereo not drawn) reads 4.76%; that for `CCOc1ccc(N(CC(=O)OC)S(=O)(=O)c2c(C)noc2C)cc1`, 1.12%.
The same measure for `CC[C@@H]1Cc2cc(O)ccc2C2=C1c1ccc(O)cc1C[C@H]2CC`: 49.4% (active); for `COc1ccc(N2CCN(C(c3cc4ccc(C)cc4[nH]c3=O)c3nnnn3C3CCCC3)CC2)cc1` (stereo not drawn): 2.46%.
With `Cn1c(NC(=O)c2ccco2)c(-c2ccccc2Cl)c(=O)c2ccccc21`, the inhibition is 2.45%.
In the case of `COc1ccc(OCc2cc(C(=O)N3CCCC3)no2)c2ccccc12`, the inhibition is -12.2%.
The result for `COc1ccc(N(CC(=O)NCCSCc2cccc(Cl)c2)S(C)(=O)=O)cc1` reads -2.19%; that for `CN1CCCN(S(=O)(=O)c2ccc3c(c2)OCCO3)CC1`, -1.61%.
The result for `Nc1nc(SCC(=O)NN(c2ccccc2)c2ccccc2)n[nH]1` reads -1.98%; that for `CC(=O)c1ccc(S(=O)(=O)N2CCC(Oc3ccc(-n4cnnn4)cc3)CC2)cc1`, 2.61%.
Turning to `CCc1ccccc1NC(=O)c1ccc2c(c1)CCN2S(C)(=O)=O`, the inhibition is -1.7%.
On to `COC(=O)N/N=C/c1c[n+]([O-])c2ccccc2[n+]1[O-]`, for which the inhibition is -1.98%.
The result for `O=C(NNC(=S)Nc1ccc(F)cc1)[C@H]1C[C@@H]1c1ccccc1` reads -13.1%; that for `O=[N+]([O-])c1c(NCCO)cc(Sc2nc3ccccc3s2)c2nonc12`, 51.4% (active); that for `Cc1ccc(C(=O)O)cc1S(=O)(=O)NCC1CCCO1` (stereo not drawn), -0.989%.
The result for `Cc1ccc(-n2c(CNc3ccc(F)cc3)nnc2SCC(=O)N2CCOCC2)cc1` reads 7.68%; that for `COc1ccc(/C=N/N=C/c2c[nH]c(=O)c(C#N)c2Nc2ccccc2)cc1`, 90.2% (active); that for `COC(=O)[C@H](Cc1ccccc1)NC(=O)[C@@H]1C[C@H]1[C@@H](NC(=O)OCc1ccccc1)c1ccccc1`, 16.3%.
The result for `CCOC(=O)/C(=N\Nc1ccccc1Cl)N(C)C1CCS(=O)(=O)C1` (stereo not drawn) reads 1.11%; that for `CC1(C(=O)Nc2ccc3c(c2)OCCO3)CCN1C(=O)Cc1cc(F)ccc1F` (stereo not drawn), -9.9%; that for `Cc1cc(C)cc(NC(=O)NC2CCN(CC(=O)Nc3cccc(Cl)c3C)CC2)c1`, 18.1%.
As to `Cc1ccc(S(=O)(=O)NCC(=O)N(CC(=O)NC2CCCCC2)Cc2ccco2)cc1`, the inhibition is -11.2%.
The same measure for `Cc1ccc(S(=O)(=O)N2CCN(CC(=O)N/N=C/c3ccc(Br)s3)CC2)cc1`: 66.9% (active); for `CC(=O)C[C@@H]1OC[C@H](CO)N1S(=O)(=O)c1ccc(C)cc1`: 3.35%; for `CCNC(=S)N1CCN(S(=O)(=O)c2ccc(Cl)s2)CC1`: -5.4%.
The result for `COc1ccc(N(CCC(=O)NCCc2ccccc2)S(=O)(=O)c2ccc(C)cc2C)cc1` reads 9.4%; that for `O=C(NCCN1CCOC1=O)C1CCC(=O)N(CCc2ccc(Cl)cc2)C1` (stereo not drawn), 5.95%.
The same measure for `O=C(COc1ccc(Cl)cc1)N1CCN(S(=O)(=O)c2ccc(Cl)cc2)CC1`: 89.2% (active); for `CCN(CC)CCNc1nc(-c2ccc(OC(F)F)cc2)c(C)s1`: 7.54%; for `Cc1ccc(-c2cc(C(F)(F)F)n3ncc(C(=O)N4CCCCC4c4cccnc4)c3n2)cc1` (stereo not drawn): 19.8%.
Regarding `Cc1ccc(OCC(O)CN2CCN(CC(O)COc3ccc(C)cc3Cl)CC2)c(Cl)c1` (stereo not drawn), the inhibition is 4.54%.
The same measure for `Cc1ccccc1C(CC(=O)c1cccs1)C(C#N)C#N` (stereo not drawn): -15.3%; for `Cc1cccc(NC(=O)c2nc(S(=O)(=O)Cc3ccccc3)ncc2Cl)c1`: 66% (active).
The same measure for `COc1ccccc1CNC(=O)C1Cc2ccccc2C(=O)O1` (stereo not drawn): -4.46%; for `O=C(NCCS(=O)(=O)N1CCN(c2ccc(F)cc2)CC1)c1ccc2c(c1)OCO2`: 5.18%; for `CNC(=O)C1CC(=O)N(c2ccc(OCC(=O)Nc3ccccc3C)cc2)C1` (stereo not drawn): 2.34%.
The same measure for `Cc1cccc(-n2c(O)c(C=Nc3ccccc3N)c(=O)[nH]c2=O)c1`: 95.3% (active); for `COc1ccc(NC(=S)N2N=CCC2c2ccccc2)cc1` (stereo not drawn): 3.93%; for `Cc1ccc(O/C=C2\OC(=O)c3ccccc32)cc1`: 55.5% (active).
Take `Cc1cc(C)c(C#N)c(SCc2ccc3c(c2)OCO3)n1`: the inhibition is -1.67%.
Consider `NCCCCC(C(=O)O)N(C(=O)OCc1ccccc1)C(=O)OCc1ccccc1` (stereo not drawn), for which the inhibition is -5.81%.
The result for `CCC1CO/C(=C(\C(=C(Cl)Cl)N2CCOCC2)[N+](=O)[O-])N1` (stereo not drawn) reads -3.56%; that for `O=C(NCc1ccc(F)cc1)c1cc(C2CCCCN2C(=O)C2CCCCC2)on1` (stereo not drawn), 13.6%.
As for `Clc1cccc(N=C2NN=C(c3ccc4c(c3)OCCO4)CS2)c1`, the inhibition was 49.5% (active).
The result for `Fc1ccc(Cn2nnnc2C(c2cccs2)N2CCCCCC2)cc1` (stereo not drawn) reads 6.98%.
The result for `C/C(=N\NC(=O)C1(C)CC1(Br)Br)c1ccc(C)cc1C` (stereo not drawn) reads 4.16%.

For the origin of these results see PubChem BioAssay AID651636 (Sanford-Burnham Center for Chemical Genomics, 2012).
